Compound activity: PubChem BioAssay, National Center for Advancing Translational Sciences (NCATS)
The list is not random: actives were taken first. Their share in the collection is about 1.2%.
HTT aggregate – inhibitors of mutant huntingtin aggregate formation in PC12 cells; PC12 HttQ103-GFP aggregates, Acumen cytometry, 40 h; AID 1688; Potency, µM (titrated, usually from 46.1 µM), usual class: inhibitors; 220,000 compounds, 1.1% hits; further: nearly all actives have a fitted effect of over 60% in size
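Ecdysone-promoter PC12 model expressing HTT exon 1 Q103 fused to GFP, induced by tebufenozide at 100 nM final. Compounds titrated; aggregates sized 1–25 µm scored on a 488 nm laser cytometer.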
HTT ATP protect – Huntington cell model cytoprotection by ATP luminescence | PC12 HTT-Q103 induced, cytoprotection, ATP luminescence, 40 h | Potency, µM (highest dose often 56.4 µM), usual class: activators | 230,000 compounds, 0.14% hits | AID 1471; further: nearly all actives have a fitted effect of over 45% in size
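Quantitative HTS on tebufenozide-induced (100 nM) PC12 cells expressing HTTQ103 exon 1–GFP; compounds tested as a concentration series; survival measured via cellular ATP.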
GLA inh pH 4.5 – inhibitors of human alpha-galactosidase A at pH 4.5; P06280; purified enzyme, 4-MU-alpha-Gal fluorescence, pH 4.5; activity change, negative = inhibition, % at 105 µM; 230,000 tested, under 10 active; AID 1467
ERK EGF block – blocks ERK signaling stimulated by EGF | HEK293-V1b, EGF-stimulated phospho-ERK AlphaScreen | Potency, µM (highest dose often 11.5 µM), most hits filed as inhibitors | 130,000 compounds, 0.41% hits | AID 1454; further: nearly all actives have a fitted effect of over 55% in size
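Cell line HEK293 (stable V1b), low serum overnight. Pretreatment: compound 30 min, 37C. EGF 25 nM, 5 min. Detection: SureFire AlphaScreen, 5 h RT. AC50 via standard Hill equation.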
aGal spleen mod – inhibitors or activators of human alpha-galactosidase in spleen homogenate; Potency, µM (titrated, usually from 80 µM), actives largely listed as inhibitors; 240,000 compounds, 0.008% hits; human spleen homogenate, 4MU-alpha-Gal fluorescence, 40 min; P06280
Target sequence (P06280 32-429 limits assumed): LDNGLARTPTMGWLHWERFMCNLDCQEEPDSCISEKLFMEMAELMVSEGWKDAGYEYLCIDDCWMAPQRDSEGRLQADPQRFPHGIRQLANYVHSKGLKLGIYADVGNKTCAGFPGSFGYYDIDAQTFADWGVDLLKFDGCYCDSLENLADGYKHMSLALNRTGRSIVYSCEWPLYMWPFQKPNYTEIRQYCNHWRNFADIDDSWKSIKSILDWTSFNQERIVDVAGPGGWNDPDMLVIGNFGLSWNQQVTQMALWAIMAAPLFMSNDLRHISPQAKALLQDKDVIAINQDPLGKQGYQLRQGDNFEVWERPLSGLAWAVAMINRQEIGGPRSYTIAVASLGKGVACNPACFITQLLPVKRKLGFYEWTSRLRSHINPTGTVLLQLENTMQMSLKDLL
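Human spleen homogenate (1 ug) was the enzyme source, with 4-methylumbelliferyl-alpha-D-galactopyranoside (1 mM final) in pH 5.0 citrate buffer with 0.01% Tween-20. Compounds were titrated; after 40 min at 37C, NaOH/glycine stop, 4-MU fluorescence read; AC50 from Hill fits.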
pERK EGF inh – reduces EGF-stimulated ERK phosphorylation in HEK293 cells; shares compounds with ERK EGF block; HEK293 EGF-stimulated ERK phosphorylation, AlphaScreen; Potency, µM (doses to about 57.5 µM), hits mostly inhibitors; 60 compounds, 60% hits; AID 1725
c-Raf inh – ERK pathway inhibitors follow-up: human c-Raf kinase inhibition. 70 tested, under 10 active. AID 1728. activity change, negative = inhibition, % at 76.9 µM. shares compounds with ERK EGF block. c-Raf kinase inhibition, homogeneous biochemical assay
MEK inh – ERK pathway inhibitors follow-up: human MEK1 kinase inhibition | AID 1732 | homogeneous MEK kinase activity assay, ERK pathway | shares compounds with ERK EGF block | 70 tested, under 10 active | Potency, µM (titrated, usually from 76.9 µM), actives largely listed as inhibitors
Large screens that a line does not name were inactive (follow-up assays come after a bar, where shown). The call rests on the fitted dose curve; in most records, active means well fitted curve in the direction sought with a large enough effect; inconclusive means small, poorly fitted or top-dose-only effect, or another doubt; inactive means no such curve, though single readings can be large; an effect the other way counts as inactive or inconclusive.

CC(=O)NC1=C(NC2CCS(=O)(=O)C2)C(=O)c2ccccc2C1=O (centres undefined)	none
O=C1OC(O)C(C(Cl)Cl)=C1Cl (centres undefined)	none (no result: HTT aggregate, GLA inh pH 4.5, ERK EGF block)
CCC1C(C#N)=C(SCC(N)=O)NC2=C1C(=O)CC(C)(C)C2 (centres undefined)	none
C=C[C@@]1(C)CC(=O)[C@@]2(O)[C@@]3(C)[C@@H](O)CCC(C)(C)[C@@H]3[C@H](O)[C@H](OC(C)=O)[C@@]2(C)O1	HTT ATP protect inconclusive (no result: HTT aggregate) | pERK EGF inh inactive | c-Raf inh inactive | MEK inh inactive
Cc1ccc2nc(=O)c(NNc3ccccc3)cnc2c1	ERK EGF block 14µM (no result: HTT ATP protect) | c-Raf inh inactive | MEK inh inactive
COc1ccccc1OCC(=O)c1[nH]c(C)c(C(C)=O)c1C	HTT aggregate inconclusive (no result: ERK EGF block)
COc1ccc2cc3c(N)nn(C(=O)c4ccccc4[N+](=O)[O-])c3nc2c1	HTT aggregate inconclusive
Cc1cn(C2CC3OCC(NC(=O)C(Cc4ccccc4)NC(=O)OC(C)(C)C)C3O2)c(=O)[nH]c1=O (centres undefined)	none (no result: HTT aggregate, HTT ATP protect, GLA inh pH 4.5, ERK EGF block)
CCOc1ccc(NC(=O)CC(C)O)cc1 (centres undefined)	none (no result: GLA inh pH 4.5, ERK EGF block, aGal spleen mod)
CCOc1ccc(/C(O)=C2/C(=O)C(=O)N(c3ncccn3)C2c2ccccc2)cc1 (centres undefined)	none (no result: HTT ATP protect, ERK EGF block) | pERK EGF inh inactive | c-Raf inh inactive | MEK inh inactive
CN(C)c1ccc(-c2ccc3ncnc(NCc4ccccc4)c3c2)cc1	ERK EGF block 8.9µM (no result: HTT aggregate) | pERK EGF inh 11µM | c-Raf inh inconclusive | MEK inh inactive
CC1(C)OC(c2ccccc2)=C/C(=C/C=C2C(=O)c3ccccc3C2=O)O1	ERK EGF block inconclusive | pERK EGF inh inconclusive | c-Raf inh inactive | MEK inh inactive
CCn1c(=O)c2[nH]c(-c3ccccc3)nc2n(CC)c1=O	none (no result: HTT aggregate) | c-Raf inh inactive | MEK inh inactive
